Reference: PubChem BioAssay

tested on: Lefty1; test: Lefty1 protein binding to printed compounds – biochemical, small-molecule microarray, 635/667 nm fluorescence, primary screen (AID 1139); conditions: fluorescence 635/667, higher = more signal

Row | SMILES | composite z-score
1 | CC(C)N1C(=O)c2ccccc2[C@](C)(C(=O)NCCN2CCOCC2)[C@@H]1c1ccc(CO)cc1 | -0.117
2 | CC(C)C(=C=CC[C@@H](O)c1ccc(OCCO)cc1)C[C@@H](O)c1ccccn1 | 1.51
3 | CO[C@H]1O[C@H](CO)[C@@H](OC(=O)Nc2ccc(Oc3ccccc3)cc2)[C@H](OC(=O)Nc2ccc3c(c2)OCO3)[C@H]1OC(=O)Nc1ccc2c(c1)OCO2 | 1.05
4 | C=CCOC(=O)[C@H]1[C@@H]2C(=O)O[C@@H](c3ccccc3)[C@@H](c3ccccc3)N2[C@@H](c2ccc(OCCOC(=O)[C@@H]3C[C@@H]4C(=O)N[C@@H](CC(C)C)C(=O)N4[C@@H]3c3ccc(O)cc3)cc2)[C@]12C(=O)Nc1ccccc12 | 1.54
5 | O=C(c1ccccc1)N1C(=O)[C@]2(COC(c3ccc(OCCCO)cc3)=N2)Cc2ccccc21 | 0.443
6 | CCCc1cc2c(n1Cc1cc(F)cc(F)c1)C(C)C1CN(C(=O)c3ccccc3)C(C)(C(=O)OC)C21 (configuration not stated) | -0.311
7 | O=C(c1ccccc1)N1C(=O)[C@@]2(Cc3ccccc31)N=C(c1ccc(OCCCO)cc1)O[C@H]2c1ccccc1 | 0.856
8 | CO[C@H]1O[C@H](CO)[C@@H](OC(=O)Nc2ccccc2)[C@H](OC(=O)Nc2ccccc2)[C@@H]1OC(=O)Nc1ccccc1 | 0.464
9 | COc1ccc(CCNC(=O)[C@@]2(Sc3ccc(C)cc3)CC(=O)N(C3Cc4ccccc4C3)[C@@H]2c2ccc(CO)cc2I)cc1 | -1.04
10 | CCCCCN1CC=CC23O[C@@H]4C=CCCOC(=O)C4[C@H]2C(=O)N(CCCCCO)[C@@H]3C1=O (some centres not stated) | -0.582
11 | COc1cc2c(cc1OC)CN(C(=O)[C@H]1[C@@H]3C(=O)O[C@@H](c4ccccc4)[C@@H](c4ccccc4)N3[C@@H](c3ccc(O)cc3)[C@]13C(=O)Nc1ccc(C#CCCO)cc13)CC2 | 0.0938
12 | CN1C=C(C(=O)OCCS(C)(=O)=O)C(C(=O)OCCS(C)(=O)=O)=CC(c2ccc(CO)cc2)=CC1C1CC1 (configuration not stated) | 0.53
13 | C=C[C@H](CO[Si](CC)(CC)CC)N(Cc1ccc(OC(C)=O)c(OC)c1)S(=O)(=O)c1ccc(Br)cc1 | 0.237
14 | C[N+](C)(C)CCCCCCNC(=O)[C@@H]1C[C@@H]2C(=O)N[C@@H](Cc3ccccc3)C(=O)N2[C@@H]1c1cccc(OCCO)c1 | 1
15 | NC(=O)[C@@H]1[C@H]2C(=O)O[C@H](c3ccccc3)[C@H](c3ccccc3)N2[C@H](c2ccc(O)cc2)[C@@]12C(=O)Nc1ccccc12 | -0.827
16 | C=C(CCCC)/C(=C/C[C@@H](OC(C)=O)c1ccc(OCCO)cc1)c1cnc2ccccc2c1 | 0.856

tested on: wheat germ agglutinin (Triticum aestivum), Alexa647-labelled; test: Alexa647-WGA lectin binding to printed small molecules – biochemical, small-molecule microarray, 635/667 nm fluorescence, artefact control for SMM control-protein annotation, profiling panel (AID 1140); conditions: WGA-A647 binding, 635 nm fluorescence, higher = more signal;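 note: score merges 667 nm feature emission with signal to noise over triplicate slides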

Row | SMILES | composite z-score
17 | CC(C)=CCN[C@H](CO)c1ccccc1 | -0.246
18 | CCCC#C[Si](O[C@H](CC)c1cn(Cc2cccc(Cl)c2)nn1)(C(C)C)C(C)C | 0.686
19 | C=CCOC(=O)[C@H]1[C@@H]2C(=O)O[C@@H](c3ccccc3)[C@@H](c3ccccc3)N2[C@@H](c2ccc(OCCOC(=O)[C@H]3C[C@H]4C(=O)N[C@@H](CCCCNC(C)=O)C(=O)N4[C@H]3c3cccc(OCCO)c3)cc2)[C@]12C(=O)Nc1ccccc12 | 0.38
20 | C=C(COC)/C(=C/C[C@@H](OC(=O)c1ccncc1)c1ccc(CO)o1)c1cc(C(=O)OC)ccc1OC | 0.707
21 | CC(C)C(=C=CC[C@@H](O)c1ccc(OCCO)cc1)C[C@@H](O)COCc1ccccc1 | 0.225
22 | CCCCCCc1nc(-c2cc(C)c(OC)c(C)c2)cc2c1[Si](C(C)C)(C(C)C)OC2 | -0.239
23 | COc1cc2c(cc1O)C(C1CC1)N(Cc1sc3ccccc3c1Cl)CC2 (configuration not stated) | 0.402
24 | COCCOC(=O)N1C(=O)[C@@]2(c3cc(C#CCC(C(=O)OC)C(=O)OC)ccc31)[C@H](C(=O)N1CCN(c3ncccn3)CC1)[C@H]1C(=O)O[C@H](c3ccccc3)[C@H](c3ccccc3)N1[C@@H]2c1ccccc1OCCO | 0.755
25 | C[C@H]1NC(=O)[C@@]23C(=O)N[C@@H](Cc4ccccc4)C2[C@H](C)[C@@]2(C)O[C@H]2C3/C=C/C/C=C\CNC(=O)[C@@H]2CCCN2C1=O (some centres not stated) | 0.765
26 | CCOC(=O)C[C@H]1[C@H](OC(=O)c2ccc(C(=O)c3ccccc3)cc2)[C@@H](NC(=O)c2ccc3ccccc3n2)c2cc(OCCCO)ccc2N1C(=O)c1ccccc1 | 0.761
27 | CCCC[C@@H]1C[C@H]1[C@@H](NC(=O)c1cccs1)c1ccc(-c2ccccc2)cc1 | 0.849
28 | COC(=O)[C@@]1(Cc2ccc(OC)cc2)[C@H]2c3cc(C(=O)N4CCCC4)n(Cc4ccc(O)c(OC)c4)c3C[C@H]2CN1C(=O)c1ccccc1 | 1.11
29 | [N-]=[N+]=NCc1ccccc1C[C@]1(C(N)=O)COC(c2ccc(OCCCO)cc2)=N1 | 0.821
30 | C=C(COC)C(=O)CC[C@@H](OC(C)=O)c1ccc(CO)o1 | 0.397
31 | O=C1c2ccccc2[C@](Cc2ccccc2I)(C(=O)NCCN2CCOCC2)[C@H](c2ccc(CO)cc2)N1Cc1ccccc1Cl | 1.08
32 | COCCCNC(=O)[C@]1(CCC(=O)OC(C)(C)C)N=C(c2ccc(OCCCO)cc2)O[C@@H]1c1ccccc1CN=[N+]=[N-] | 1.13
33 | C=CCNC(=O)[C@@H]1[C@H]2C(=O)O[C@H](c3ccccc3)[C@H](c3ccccc3)N2[C@H](c2ccc(OCCO)cc2)[C@@]12C(=O)Nc1ccc(C#CCC(C(=O)OC)C(=O)OC)cc12 | 1.25
34 | COc1cc2c(cc1OC)CN(C(=O)[C@@H]1[C@H]3C(=O)O[C@H](c4ccccc4)[C@H](c4ccccc4)N3[C@H](c3ccccc3OCCO)[C@@]13C(=O)Nc1ccc(C#CCCO)cc13)CC2 | 0.988

Row | SMILES | composite z-score
35 | C=CCC(OC(C)=O)[C@@H]1[C@@H](N(Cc2cc3ccccc3o2)C(=O)c2cccc3ccccc23)c2cc(OCCCO)ccc2N1C(=O)c1ccc(-c2ccccc2)cc1 (some centres not stated) | 0.297
36 | COC(=O)[C@@]1(Cc2ccc(F)cc2)[C@H]2c3cc(C(=O)N4CCCC4)n(CCCNc4ncc(C(F)(F)F)cc4Cl)c3C[C@H]2CN1C(=O)c1ccccc1 | 1.03
37 | CC(C)N1C(=O)c2ccccc2[C@](C)(C(=O)NCCN2CCOCC2)[C@@H]1c1ccc(CO)cc1 | -0.489
38 | CC(C)C(=C=CC[C@@H](O)c1ccc(OCCO)cc1)C[C@@H](O)c1ccccn1 | -0.187
39 | CO[C@H]1O[C@H](CO)[C@@H](OC(=O)Nc2ccc(Oc3ccccc3)cc2)[C@H](OC(=O)Nc2ccc3c(c2)OCO3)[C@H]1OC(=O)Nc1ccc2c(c1)OCO2 | 1.18
40 | C=CCOC(=O)[C@H]1[C@@H]2C(=O)O[C@@H](c3ccccc3)[C@@H](c3ccccc3)N2[C@@H](c2ccc(OCCOC(=O)[C@@H]3C[C@@H]4C(=O)N[C@@H](CC(C)C)C(=O)N4[C@@H]3c3ccc(O)cc3)cc2)[C@]12C(=O)Nc1ccccc12 | 0.232
41 | O=C(c1ccccc1)N1C(=O)[C@]2(COC(c3ccc(OCCCO)cc3)=N2)Cc2ccccc21 | 1.12
42 | CCCc1cc2c(n1Cc1cc(F)cc(F)c1)C(C)C1CN(C(=O)c3ccccc3)C(C)(C(=O)OC)C21 (configuration not stated) | 1.01
43 | O=C(c1ccccc1)N1C(=O)[C@@]2(Cc3ccccc31)N=C(c1ccc(OCCCO)cc1)O[C@H]2c1ccccc1 | 0.811
44 | CO[C@H]1O[C@H](CO)[C@@H](OC(=O)Nc2ccccc2)[C@H](OC(=O)Nc2ccccc2)[C@@H]1OC(=O)Nc1ccccc1 | 0.833
45 | COc1ccc(CCNC(=O)[C@@]2(Sc3ccc(C)cc3)CC(=O)N(C3Cc4ccccc4C3)[C@@H]2c2ccc(CO)cc2I)cc1 | -0.176
46 | CCCCCN1CC=CC23O[C@@H]4C=CCCOC(=O)C4[C@H]2C(=O)N(CCCCCO)[C@@H]3C1=O (some centres not stated) | 0.796
47 | COc1cc2c(cc1OC)CN(C(=O)[C@H]1[C@@H]3C(=O)O[C@@H](c4ccccc4)[C@@H](c4ccccc4)N3[C@@H](c3ccc(O)cc3)[C@]13C(=O)Nc1ccc(C#CCCO)cc13)CC2 | 0.943
48 | CN1C=C(C(=O)OCCS(C)(=O)=O)C(C(=O)OCCS(C)(=O)=O)=CC(c2ccc(CO)cc2)=CC1C1CC1 (configuration not stated) | 0.922
49 | C=C[C@H](CO[Si](CC)(CC)CC)N(Cc1ccc(OC(C)=O)c(OC)c1)S(=O)(=O)c1ccc(Br)cc1 | 0.713
50 | C[N+](C)(C)CCCCCCNC(=O)[C@@H]1C[C@@H]2C(=O)N[C@@H](Cc3ccccc3)C(=O)N2[C@@H]1c1cccc(OCCO)c1 | 0.659
51 | NC(=O)[C@@H]1[C@H]2C(=O)O[C@H](c3ccccc3)[C@H](c3ccccc3)N2[C@H](c2ccc(O)cc2)[C@@]12C(=O)Nc1ccccc12 | 0.156
52 | C=C(CCCC)/C(=C/C[C@@H](OC(C)=O)c1ccc(OCCO)cc1)c1cnc2ccccc2c1 | 0.773
